In all, about 5,500 compounds went through this assay and about 2,000 (36%) were called active. Roughly 18% stayed inconclusive and do not appear here. Rule as the data show it: active = normalized growth mostly below about 0.91 (no sharp cut-off); inconclusive = no clear call, values can overlap the other calls; inactive = mostly above about 0.92. The list shows a part of the results.
Assay: chemical genetic growth profiling, strain panel (AID 1159580);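 also: tested at 20 µM; growth read once vehicle control cultures reached saturation at 30 °C; 1 = growth at the plate median or of vehicle wells; lower values mean less growth of the strain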
Settings: growth OD

Measured: normalized growth

O=S1OCC2C(CO1)C1(Cl)C(Cl)=C(Cl)C2(Cl)C1(Cl)Cl (centres undefined)
active: S. cerevisiae deletion strains, locus YNL307C, strain MCK1, hits give low values 0.885 | S. cerevisiae deletion strains, locus YOR270C, strain vph1, hits give low values 0.633
inactive: S. cerevisiae deletion strains, locus YJR043C, strain POL32, hits give low values 0.96 | S. cerevisiae deletion strains, locus YJR075W, strain HOC1, hits give low values 0.986 | S. cerevisiae deletion strains, locus YKL009W, strain mrt4, hits give low values 0.947 | S. cerevisiae deletion strains, locus YKL068W, hits give low values 0.964 | S. cerevisiae deletion strains, locus YKL085W, strain MDH1 (second series), hits give low values 0.982 | S. cerevisiae deletion strains, locus YKL085W, strain MDH1, hits give low values 0.982 | S. cerevisiae deletion strains, locus YKL160W, strain elf1, hits give low values 0.953 | S. cerevisiae deletion strains, locus YKL190W, strain CNB1, hits give low values 1 | S. cerevisiae deletion strains, locus YKR001C, strain vps1, hits give low values 0.975 | S. cerevisiae deletion strains, locus YKR026C, strain gcn3, hits give low values 0.987 | S. cerevisiae deletion strains, locus YKR091W, strain srl3, hits give low values 0.991 | S. cerevisiae deletion strains, locus YLL001W, strain dnm1, hits give low values 0.99 | S. cerevisiae deletion strains, locus YLL026W, hits give low values 1 | S. cerevisiae deletion strains, locus YLL041C, strain sdh2, hits give low values 0.992 | S. cerevisiae deletion strains, locus YLR027C, strain aat2, hits give low values 0.961 | S. cerevisiae deletion strains, locus YLR039C, strain RIC1, hits give low values 1.06 | S. cerevisiae deletion strains, locus YLR058C, strain SHM2, hits give low values 0.979 | S. cerevisiae deletion strains, locus YLR102C, strain apc9, hits give low values 0.973 | S. cerevisiae deletion strains, locus YLR221C, strain rsa3, hits give low values 0.931 | S. cerevisiae deletion strains, locus YLR258W, strain gsy2, hits give low values 0.973 | S. cerevisiae deletion strains, locus YLR262C, strain YPT6 (second series), hits give low values 1.06 | S. cerevisiae deletion strains, locus YLR262C, strain YPT6, hits give low values 1.05 | S. cerevisiae deletion strains, locus YLR268W, strain sec22, hits give low values 0.97 | S. cerevisiae deletion strains, locus YLR320W, strain mms22, hits give low values 0.961 | S. cerevisiae deletion strains, locus YLR330W, strain CHS5, hits give low values 0.984 | S. cerevisiae deletion strains, locus YLR342W, strain FKS1 (second series), hits give low values 0.872 | S. cerevisiae deletion strains, locus YLR342W, strain FKS1, hits give low values 0.991 | S. cerevisiae deletion strains, locus YLR357W, strain rsc2, hits give low values 0.996 | S. cerevisiae deletion strains, locus YLR370C, strain arc18, hits give low values 0.997 | S. cerevisiae deletion strains, locus YLR371W, strain rom2, hits give low values 0.949 | S. cerevisiae deletion strains, locus YLR384C, strain iki3, hits give low values 1 | S. cerevisiae deletion strains, locus YLR418C, strain cdc73, hits give low values 0.946 | S. cerevisiae deletion strains, locus YML016C, strain PPZ1, hits give low values 0.991 | S. cerevisiae deletion strains, locus YML032C, strain rad52, hits give low values 0.974 | S. cerevisiae deletion strains, locus YML120C, strain ndi1, hits give low values 0.983 | S. cerevisiae deletion strains, locus YML124C, strain tub3, hits give low values 0.976 | S. cerevisiae deletion strains, locus YMR058W, strain fet3, hits give low values 0.976 | S. cerevisiae deletion strains, locus YMR078C, strain ctf18, hits give low values 0.977 | S. cerevisiae deletion strains, locus YMR125W, strain sto1, hits give low values 0.998 | S. cerevisiae deletion strains, locus YMR129W, hits give low values 0.992 | S. cerevisiae deletion strains, locus YMR205C, strain PFK2, hits give low values 0.91 | S. cerevisiae deletion strains, locus YMR223W, strain ubp8, hits give low values 0.955 | S. cerevisiae deletion strains, locus YMR231W, strain pep5, hits give low values 0.97 | S. cerevisiae deletion strains, locus YMR263W, strain SAP30, hits give low values 0.946 | S. cerevisiae deletion strains, locus YMR307W, strain GAS1, hits give low values 0.978 | S. cerevisiae deletion strains, locus YNL067W, strain RPL9B, hits give low values 0.981 | S. cerevisiae deletion strains, locus YNL071W, strain lat1, hits give low values 0.966 | S. cerevisiae deletion strains, locus YNL128W, strain TEP1, hits give low values 0.975 | S. cerevisiae deletion strains, locus YNL153C, strain GIM3, hits give low values 0.987 | S. cerevisiae deletion strains, locus YNL209W, strain ssb2, hits give low values 0.991 | S. cerevisiae deletion strains, locus YNL233W, strain BNI4, hits give low values 1 | S. cerevisiae deletion strains, locus YNL248C, strain rpa49, hits give low values 0.992 | S. cerevisiae deletion strains, locus YNL250W, strain rad50, hits give low values 0.957 | S. cerevisiae deletion strains, locus YNL271C, strain bni1, hits give low values 0.971 | S. cerevisiae deletion strains, locus YNL298W, strain CLA4, hits give low values 0.946 | S. cerevisiae deletion strains, locus YNL322C, strain KRE1 (second series), hits give low values 0.986 | S. cerevisiae deletion strains, locus YNL322C, strain KRE1, hits give low values 0.978 | S. cerevisiae deletion strains, locus YNR049C, strain mso1, hits give low values 0.997 | S. cerevisiae deletion strains, locus YNR052C, strain pop2, hits give low values 0.968 | S. cerevisiae deletion strains, locus YOL006C, strain TOP1, hits give low values 0.822 | S. cerevisiae deletion strains, locus YOL012C, strain htz1 0.777 | S. cerevisiae deletion strains, locus YOL147C, strain pex11, hits give low values 0.991 | S. cerevisiae deletion strains, locus YOR001W, strain rrp6, hits give low values 0.978 | S. cerevisiae deletion strains, locus YOR061W, strain CKA2, hits give low values 0.987 | S. cerevisiae deletion strains, locus YOR069W, strain VPS5, hits give low values 0.979 | S. cerevisiae deletion strains, locus YOR070C, strain gyp1, hits give low values 0.979 | S. cerevisiae deletion strains, locus YOR080W, strain dia2, hits give low values 0.991 | S. cerevisiae deletion strains, locus YOR083W, strain WHI5, hits give low values 0.942 | S. cerevisiae deletion strains, locus YOR106W, strain vam3, hits give low values 0.884 | S. cerevisiae deletion strains, locus YOR136W, strain idh2, hits give low values 0.98 | S. cerevisiae deletion strains, locus YOR144C, strain elg1, hits give low values 0.984 | S. cerevisiae deletion strains, locus YOR184W, strain ser1, hits give low values 0.887 | S. cerevisiae deletion strains, locus YOR265W, strain rbl2, hits give low values 0.993 | S. cerevisiae deletion strains, locus YOR290C, strain snf2, hits give low values 0.937 | S. cerevisiae deletion strains, locus YOR316C, strain cot1, hits give low values 0.975 | S. cerevisiae deletion strains, locus YPL051W, strain arl3, hits give low values 0.988 | S. cerevisiae deletion strains, locus YPL055C, strain LGE1, hits give low values 0.974 | S. cerevisiae deletion strains, locus YPL078C, strain atp4, hits give low values 0.987 | S. cerevisiae deletion strains, locus YPL106C, strain sse1, hits give low values 0.993 | S. cerevisiae deletion strains, locus YPL240C, strain hsp82, hits give low values 0.991 | S. cerevisiae deletion strains, locus YPL241C, strain CIN2, hits give low values 0.985 | S. cerevisiae deletion strains, locus YPR119W, strain clb2, hits give low values 0.976 | S. cerevisiae deletion strains, locus YPR141C, strain kar3, hits give low values 0.98 | S. cerevisiae deletion strains, locus YPR163C, strain tif3, hits give low values 0.978 | S. cerevisiae deletion strains, locus YPR167C, strain met16, hits give low values 0.971 | S. cerevisiae deletion strains, strain wtn01, hits give low values 0.954 | S. cerevisiae strains, strain wild type, hits give low values 0.987

Source: PubChem BioAssay AID1159580 (chemical genetic matrix, 2015)
